PubChem BioAssay (NCATS)
Results filed as inconclusive are left out. Activity calls are given as the source filed them. Calls follow the shape of the dose curve; as a rule, active = well fitted inhibition curve with a large enough effect; inconclusive = small, poorly fitted or top-dose-only effect; inactive = flat fitted curve, though single readings scatter.

What was measured:
Test in all cases: qHTS profiling for inhibitors of Plasmodium falciparum proliferation (AID 504749); also: nearly all actives have a fitted effect of over 60% in size
Conditions in all cases: P. falciparum in erythrocytes, SYBR Green DNA, 72 h; series mostly up to 28.7 µM
CP252 = tested on: CP252
Method in brief: (§1)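 Three-day growth assay of blood-stage parasites in erythrocytes (0.3% parasitemia, 2.5% hematocrit) at 37 C, 5% CO2, quantified by SYBR Green DNA staining after overnight detergent lysis.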

CP256 = tested on: CP256
Method in brief: as §1

CP260 = tested on: CP260
Method in brief: as §1

CP262 = tested on: CP262
Method in brief: as §1

CP265 = tested on: CP265
Method in brief: as §1

CP268 = tested on: CP268
Method in brief: as §1

CP269 = tested on: CP269
Method in brief: as §1

CP286 = tested on: CP286
Method in brief: as §1

CP291 = tested on: CP291
Method in brief: as §1

CP305 = tested on: CP305
Method in brief: as §1

CP315 = tested on: CP315
Method in brief: as §1

CP325 = tested on: CP325
Method in brief: as §1

CP329 = tested on: CP329
Method in brief: as §1

CP335 = tested on: CP335
Method in brief: as §1

DFO2036 = tested on: DFO2036
Method in brief: as §1

DIV14 = tested on: DIV14
Method in brief: as §1

DIV17 = tested on: DIV17
Method in brief: as §1

DIV30 = tested on: DIV30
Method in brief: as §1

Dd2 = tested on: Dd2
Method in brief: as §1

ECU = tested on: ECU
Method in brief: as §1

FAB9 = tested on: FAB9
Method in brief: as §1

GB4 = tested on: GB4
Method in brief: as §1

HB3 = tested on: HB3
Method in brief: as §1

ICS = tested on: ICS
Method in brief: as §1

JCK = tested on: JCK
Method in brief: as §1

N140 = tested on: N140
Method in brief: as §1

P93_24 = tested on: P93_24
Method in brief: as §1

P94_40 = tested on: P94_40
Method in brief: as §1

PAD = tested on: PAD
Method in brief: as §1

PC26 = tested on: PC26
Method in brief: as §1

SC27B = tested on: SC27B
Method in brief: as §1

TAB109 = tested on: TAB109
Method in brief: as §1

TAB113 = tested on: TAB113
Method in brief: as §1

TAB165 = tested on: TAB165
Method in brief: as §1

W2 = tested on: W2
Method in brief: as §1

Measured: Potency

O=C(O)c1ccccc1-c1c2cc(Br)c(=O)cc-2oc2[c]([Hg])c(O)c(Br)cc12
inactive: all assays above
